Measurements from publication PMC7862700, “An all-to-all approach to the identification of sequence-specific readers for epigenetic DNA modifications on cytosine”.

How the values were obtained:
Experiment in all cases: DAPPL (digital affinity profiling via proximity ligation, sequencing); 10 mM Tris-HCl pH 7.5, 50 mM NaCl, 1 mM DTT, 4% glycerol, room temperature, 30 min; GST-TFs on glutathione beads, 16-mer random dsDNA library, 0.1% formaldehyde crosslink after washing; high values mean tight binding
FLI1 = biological target: T1, FLI1 (Homo sapiens, UniProt Q01543 1-452); conditions: protein: recombinant; tags: N-terminal GST; dsDNA, one strand shown
T1 sequence: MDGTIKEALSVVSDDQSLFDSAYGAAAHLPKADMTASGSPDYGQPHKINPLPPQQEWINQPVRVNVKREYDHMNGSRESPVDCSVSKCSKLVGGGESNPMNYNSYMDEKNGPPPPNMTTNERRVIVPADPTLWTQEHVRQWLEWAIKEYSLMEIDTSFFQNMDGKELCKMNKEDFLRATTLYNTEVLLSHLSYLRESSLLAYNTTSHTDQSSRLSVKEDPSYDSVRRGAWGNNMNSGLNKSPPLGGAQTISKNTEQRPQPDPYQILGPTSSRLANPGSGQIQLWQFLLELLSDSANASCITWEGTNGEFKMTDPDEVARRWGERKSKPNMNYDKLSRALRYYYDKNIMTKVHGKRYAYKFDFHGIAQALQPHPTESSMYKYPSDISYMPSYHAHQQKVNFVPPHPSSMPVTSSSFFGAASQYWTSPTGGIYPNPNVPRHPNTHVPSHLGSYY
In short: (§1)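 Yeast served to express human transcription factors as GST fusions, which were then captured on glutathione beads and labelled with DNA barcodes. Pooled with a tag-only sample, they were incubated with 200 nmole of a 16-mer random double-stranded DNA library for 30 min at room temperature in Tris/NaCl/DTT/glycerol buffer, washed, crosslinked with 0.1% formaldehyde, ligated by proximity, amplified by PCR and sequenced. Dividing each hexamer's read frequency for a factor by its frequency for the tag-only sample gives the binding signal.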

ELK1 = biological target: T2, ELK1 (Homo sapiens, UniProt P19419 1-428); conditions: protein: recombinant; tags: N-terminal GST; dsDNA, one strand shown
T2 sequence: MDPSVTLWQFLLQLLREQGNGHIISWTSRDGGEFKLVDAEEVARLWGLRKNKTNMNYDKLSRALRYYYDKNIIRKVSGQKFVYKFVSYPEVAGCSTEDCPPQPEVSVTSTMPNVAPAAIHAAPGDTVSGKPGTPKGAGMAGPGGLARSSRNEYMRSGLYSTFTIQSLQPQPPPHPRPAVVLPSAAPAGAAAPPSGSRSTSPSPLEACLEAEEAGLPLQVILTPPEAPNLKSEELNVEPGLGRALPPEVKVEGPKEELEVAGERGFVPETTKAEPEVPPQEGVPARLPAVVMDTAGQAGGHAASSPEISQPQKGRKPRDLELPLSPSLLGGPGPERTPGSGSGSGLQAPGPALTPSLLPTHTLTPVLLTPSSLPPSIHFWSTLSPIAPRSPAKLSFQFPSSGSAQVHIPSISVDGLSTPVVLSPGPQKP
In short: as §1

GABPA = biological target: T3, GABPA (Homo sapiens, UniProt Q06546 1-454); conditions: protein: recombinant; tags: N-terminal GST; dsDNA, one strand shown
T3 sequence: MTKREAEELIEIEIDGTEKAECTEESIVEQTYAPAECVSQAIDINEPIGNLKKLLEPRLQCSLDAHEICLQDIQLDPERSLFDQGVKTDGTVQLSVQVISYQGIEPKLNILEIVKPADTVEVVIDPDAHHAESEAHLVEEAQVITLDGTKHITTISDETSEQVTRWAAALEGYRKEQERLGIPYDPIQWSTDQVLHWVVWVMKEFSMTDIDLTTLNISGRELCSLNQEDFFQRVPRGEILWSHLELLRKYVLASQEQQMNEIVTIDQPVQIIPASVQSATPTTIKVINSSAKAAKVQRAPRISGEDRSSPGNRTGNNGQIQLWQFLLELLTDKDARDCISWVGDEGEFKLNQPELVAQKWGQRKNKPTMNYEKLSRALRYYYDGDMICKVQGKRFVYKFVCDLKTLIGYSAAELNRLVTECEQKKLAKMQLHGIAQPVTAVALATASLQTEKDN
In short: as §1

ERG = biological target: T4, ERG (Homo sapiens, UniProt P11308 1-479); conditions: protein: recombinant; tags: N-terminal GST; dsDNA, one strand shown
T4 sequence: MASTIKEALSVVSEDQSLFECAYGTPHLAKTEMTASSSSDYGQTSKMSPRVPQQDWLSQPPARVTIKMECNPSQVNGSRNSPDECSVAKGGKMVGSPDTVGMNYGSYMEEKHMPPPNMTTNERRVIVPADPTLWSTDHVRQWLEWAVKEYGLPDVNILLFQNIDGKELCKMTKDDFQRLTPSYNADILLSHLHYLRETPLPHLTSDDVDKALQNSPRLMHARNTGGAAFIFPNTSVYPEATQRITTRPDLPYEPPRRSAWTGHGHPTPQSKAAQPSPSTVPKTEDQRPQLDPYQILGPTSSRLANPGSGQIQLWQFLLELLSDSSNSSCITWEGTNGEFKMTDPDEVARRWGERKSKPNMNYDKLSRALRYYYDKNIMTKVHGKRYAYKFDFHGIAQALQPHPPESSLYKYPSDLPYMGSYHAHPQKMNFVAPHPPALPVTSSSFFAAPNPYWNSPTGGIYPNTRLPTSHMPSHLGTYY
In short: as §1

ELF1 = ELF1 (Homo sapiens, UniProt P32519 1-619); conditions: protein: recombinant; tags: N-terminal GST; dsDNA, one strand shown
In short: as §1

EHF = biological target: T5, EHF (Homo sapiens, UniProt Q9NZC4 1-300); conditions: protein: recombinant; tags: N-terminal GST; dsDNA, one strand shown
T5 sequence: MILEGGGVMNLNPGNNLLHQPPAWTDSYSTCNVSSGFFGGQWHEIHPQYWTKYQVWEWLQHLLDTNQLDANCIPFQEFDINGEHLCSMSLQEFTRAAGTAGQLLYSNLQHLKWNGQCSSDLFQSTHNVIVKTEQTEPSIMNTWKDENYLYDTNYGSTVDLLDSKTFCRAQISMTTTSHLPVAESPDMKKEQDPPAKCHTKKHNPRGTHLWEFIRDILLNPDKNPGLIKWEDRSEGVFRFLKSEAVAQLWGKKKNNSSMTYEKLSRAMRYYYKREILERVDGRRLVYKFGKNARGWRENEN
In short: as §1

SPI1 = SPI1 (Homo sapiens, UniProt P17947 1-270); conditions: protein: recombinant; tags: N-terminal GST; dsDNA, one strand shown
In short: as §1

SPIB = SPIB (Homo sapiens, UniProt Q01892 1-262); conditions: protein: recombinant; tags: N-terminal GST; dsDNA, one strand shown
In short: as §1

ELK3 = biological target: T6, ELK3 (Homo sapiens, UniProt P41970 1-407); conditions: protein: recombinant; tags: N-terminal GST; dsDNA, one strand shown
T6 sequence: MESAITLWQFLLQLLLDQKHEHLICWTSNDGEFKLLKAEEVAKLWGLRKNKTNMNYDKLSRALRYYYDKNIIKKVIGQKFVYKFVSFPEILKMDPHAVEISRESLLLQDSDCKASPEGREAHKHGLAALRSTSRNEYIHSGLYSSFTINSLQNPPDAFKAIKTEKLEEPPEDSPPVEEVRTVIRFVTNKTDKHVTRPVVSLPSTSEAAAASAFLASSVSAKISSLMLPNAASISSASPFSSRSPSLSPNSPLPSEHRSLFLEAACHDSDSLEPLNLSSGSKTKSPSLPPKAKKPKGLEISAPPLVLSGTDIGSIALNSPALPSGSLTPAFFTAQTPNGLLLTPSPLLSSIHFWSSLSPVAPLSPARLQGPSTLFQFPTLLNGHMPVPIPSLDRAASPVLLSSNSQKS
In short: as §1

FEV = biological target: T7, FEV (Homo sapiens, UniProt Q99581 1-238); conditions: protein: recombinant; tags: N-terminal GST; dsDNA, one strand shown
T7 sequence: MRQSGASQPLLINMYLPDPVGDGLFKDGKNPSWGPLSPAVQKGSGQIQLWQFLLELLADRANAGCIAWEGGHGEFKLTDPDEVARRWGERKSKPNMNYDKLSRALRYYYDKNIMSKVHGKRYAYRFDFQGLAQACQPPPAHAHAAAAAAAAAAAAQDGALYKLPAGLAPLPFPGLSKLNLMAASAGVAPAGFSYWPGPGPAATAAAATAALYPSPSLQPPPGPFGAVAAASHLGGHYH
In short: as §1

ETV5 = ETV5 (Homo sapiens, UniProt P41161 1-510); conditions: protein: recombinant; tags: N-terminal GST; dsDNA, one strand shown
In short: as §1

HSF1 = HSF1 (Homo sapiens, UniProt Q00613 1-529); conditions: protein: recombinant; tags: N-terminal GST; chain copies: 3; dsDNA, one strand shown
In short: as §1

SPIC = biological target: T8, SPIC (Homo sapiens, UniProt Q8N5J4 1-248); conditions: protein: recombinant; tags: N-terminal GST; dsDNA, one strand shown
T8 sequence: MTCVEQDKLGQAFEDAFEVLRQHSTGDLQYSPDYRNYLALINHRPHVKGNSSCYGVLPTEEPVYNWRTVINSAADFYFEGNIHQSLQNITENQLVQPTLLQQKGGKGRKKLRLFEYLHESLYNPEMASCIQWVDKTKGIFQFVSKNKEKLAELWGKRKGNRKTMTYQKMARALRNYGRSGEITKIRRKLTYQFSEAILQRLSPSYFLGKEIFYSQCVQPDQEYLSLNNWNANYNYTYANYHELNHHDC
In short: as §1

ELF4 = ELF4 (Homo sapiens, UniProt Q99607 1-663); conditions: protein: recombinant; tags: N-terminal GST; dsDNA, one strand shown
In short: as §1

ELK4 = biological target: T9, ELK4 (Homo sapiens, UniProt P28324-2 1-405); conditions: protein: recombinant; tags: N-terminal GST; dsDNA, one strand shown
T9 sequence: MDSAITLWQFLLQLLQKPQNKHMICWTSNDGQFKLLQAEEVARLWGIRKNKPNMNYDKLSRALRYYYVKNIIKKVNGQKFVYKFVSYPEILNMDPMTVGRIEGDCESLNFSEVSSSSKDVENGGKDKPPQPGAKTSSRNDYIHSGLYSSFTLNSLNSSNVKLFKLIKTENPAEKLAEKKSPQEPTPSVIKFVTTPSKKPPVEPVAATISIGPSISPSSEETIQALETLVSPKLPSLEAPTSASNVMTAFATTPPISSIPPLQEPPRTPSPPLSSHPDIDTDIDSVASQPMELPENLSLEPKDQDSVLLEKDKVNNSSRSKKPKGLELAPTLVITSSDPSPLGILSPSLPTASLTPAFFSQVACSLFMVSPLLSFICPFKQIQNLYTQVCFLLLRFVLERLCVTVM
In short: as §1

ETV2 = biological target: T10, ETV2 (Homo sapiens, UniProt O00321 1-342); conditions: protein: recombinant; tags: N-terminal GST; dsDNA, one strand shown
T10 sequence: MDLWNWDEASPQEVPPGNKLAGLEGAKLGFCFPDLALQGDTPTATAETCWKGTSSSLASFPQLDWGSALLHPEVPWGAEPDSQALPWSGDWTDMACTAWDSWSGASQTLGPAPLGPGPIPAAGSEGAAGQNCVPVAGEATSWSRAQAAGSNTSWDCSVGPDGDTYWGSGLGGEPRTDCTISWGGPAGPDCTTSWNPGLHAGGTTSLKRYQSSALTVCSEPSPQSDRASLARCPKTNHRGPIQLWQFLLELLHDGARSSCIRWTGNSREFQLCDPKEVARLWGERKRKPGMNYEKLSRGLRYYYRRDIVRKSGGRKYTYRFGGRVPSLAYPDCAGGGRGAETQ
In short: as §1

ELF3 = biological target: T11, ELF3 (Homo sapiens, UniProt P78545 1-371); conditions: protein: recombinant; tags: N-terminal GST; dsDNA, one strand shown
T11 sequence: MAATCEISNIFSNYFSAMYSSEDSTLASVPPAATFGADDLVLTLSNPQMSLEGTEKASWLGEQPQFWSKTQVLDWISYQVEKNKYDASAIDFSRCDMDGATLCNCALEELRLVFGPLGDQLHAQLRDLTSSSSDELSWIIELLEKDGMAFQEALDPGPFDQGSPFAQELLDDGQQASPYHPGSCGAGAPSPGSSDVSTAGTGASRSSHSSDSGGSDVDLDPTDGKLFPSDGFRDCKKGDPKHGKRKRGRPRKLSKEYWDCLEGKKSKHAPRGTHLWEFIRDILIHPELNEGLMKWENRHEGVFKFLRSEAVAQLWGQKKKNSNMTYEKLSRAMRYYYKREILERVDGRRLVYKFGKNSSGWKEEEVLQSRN
In short: as §1

CRX = CRX (Homo sapiens, UniProt O43186 1-299); conditions: protein: recombinant; tags: N-terminal GST; dsDNA, one strand shown
In short: as §1

ETV1 = ETV1 (Homo sapiens, UniProt P50549 1-477); conditions: protein: recombinant; tags: N-terminal GST; dsDNA, one strand shown
In short: as §1

Chain of SPIB (Q01892 whole entry): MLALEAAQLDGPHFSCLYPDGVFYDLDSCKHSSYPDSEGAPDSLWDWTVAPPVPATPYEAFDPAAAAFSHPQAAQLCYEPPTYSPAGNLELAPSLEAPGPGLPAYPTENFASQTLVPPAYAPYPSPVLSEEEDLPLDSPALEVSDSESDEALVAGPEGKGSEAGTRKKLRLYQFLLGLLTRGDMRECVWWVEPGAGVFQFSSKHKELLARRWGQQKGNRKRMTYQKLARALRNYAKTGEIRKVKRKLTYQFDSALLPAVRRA
Chain of ETV5 (P41161 whole entry): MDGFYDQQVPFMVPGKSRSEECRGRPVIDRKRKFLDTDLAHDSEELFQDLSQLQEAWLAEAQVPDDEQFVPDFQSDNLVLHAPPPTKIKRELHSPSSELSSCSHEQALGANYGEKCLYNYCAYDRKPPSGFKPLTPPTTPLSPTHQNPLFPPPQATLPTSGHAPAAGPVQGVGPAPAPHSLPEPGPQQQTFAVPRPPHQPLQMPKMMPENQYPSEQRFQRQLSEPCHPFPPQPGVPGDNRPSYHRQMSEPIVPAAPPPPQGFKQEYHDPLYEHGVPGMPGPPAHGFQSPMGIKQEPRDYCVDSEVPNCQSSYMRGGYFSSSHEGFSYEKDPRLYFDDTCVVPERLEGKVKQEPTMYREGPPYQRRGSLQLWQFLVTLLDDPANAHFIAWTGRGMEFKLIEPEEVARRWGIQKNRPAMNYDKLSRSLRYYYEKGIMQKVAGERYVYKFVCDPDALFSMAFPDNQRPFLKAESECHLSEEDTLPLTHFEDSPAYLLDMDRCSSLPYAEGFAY
Chain of ELF4 (Q99607 whole entry): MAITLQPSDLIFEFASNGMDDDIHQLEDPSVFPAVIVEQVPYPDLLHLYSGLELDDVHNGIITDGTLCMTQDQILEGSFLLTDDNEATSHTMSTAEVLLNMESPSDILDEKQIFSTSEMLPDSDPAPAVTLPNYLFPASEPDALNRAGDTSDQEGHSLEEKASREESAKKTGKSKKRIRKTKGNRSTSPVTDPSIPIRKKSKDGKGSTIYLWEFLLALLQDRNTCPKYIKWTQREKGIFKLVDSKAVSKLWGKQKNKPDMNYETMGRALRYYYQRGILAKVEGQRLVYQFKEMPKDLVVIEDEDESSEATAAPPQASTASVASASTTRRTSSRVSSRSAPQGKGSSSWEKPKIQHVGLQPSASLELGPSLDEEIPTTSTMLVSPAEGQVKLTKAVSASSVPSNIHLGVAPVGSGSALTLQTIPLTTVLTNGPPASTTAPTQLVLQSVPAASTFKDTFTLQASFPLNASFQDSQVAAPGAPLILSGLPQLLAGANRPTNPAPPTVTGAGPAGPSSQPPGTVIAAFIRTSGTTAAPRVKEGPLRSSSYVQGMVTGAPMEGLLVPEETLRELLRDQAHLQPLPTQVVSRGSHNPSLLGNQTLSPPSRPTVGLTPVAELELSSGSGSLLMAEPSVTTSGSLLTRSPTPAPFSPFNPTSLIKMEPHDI
Chain of CRX (O43186 whole entry): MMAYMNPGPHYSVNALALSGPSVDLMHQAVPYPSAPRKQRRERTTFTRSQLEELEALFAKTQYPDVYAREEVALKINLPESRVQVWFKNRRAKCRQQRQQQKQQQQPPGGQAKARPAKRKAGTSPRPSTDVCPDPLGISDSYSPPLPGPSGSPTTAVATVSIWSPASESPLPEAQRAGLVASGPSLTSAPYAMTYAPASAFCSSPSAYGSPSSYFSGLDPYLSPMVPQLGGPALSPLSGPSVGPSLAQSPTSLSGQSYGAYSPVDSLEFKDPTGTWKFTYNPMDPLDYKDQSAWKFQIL
Chain of ETV1 (P50549 whole entry): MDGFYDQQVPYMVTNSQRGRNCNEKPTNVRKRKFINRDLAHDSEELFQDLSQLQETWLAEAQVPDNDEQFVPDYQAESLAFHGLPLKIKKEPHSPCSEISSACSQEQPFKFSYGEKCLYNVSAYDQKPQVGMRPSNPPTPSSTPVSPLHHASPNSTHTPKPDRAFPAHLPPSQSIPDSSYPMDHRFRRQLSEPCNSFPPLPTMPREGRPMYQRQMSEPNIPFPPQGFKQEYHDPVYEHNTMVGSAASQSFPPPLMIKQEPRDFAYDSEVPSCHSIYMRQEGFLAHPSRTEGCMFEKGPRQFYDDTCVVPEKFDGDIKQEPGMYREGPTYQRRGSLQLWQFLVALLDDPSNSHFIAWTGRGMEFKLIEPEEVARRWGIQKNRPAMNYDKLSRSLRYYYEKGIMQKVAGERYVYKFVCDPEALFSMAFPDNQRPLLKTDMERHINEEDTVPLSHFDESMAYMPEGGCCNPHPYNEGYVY
Chain of ELF1 (P32519 whole entry): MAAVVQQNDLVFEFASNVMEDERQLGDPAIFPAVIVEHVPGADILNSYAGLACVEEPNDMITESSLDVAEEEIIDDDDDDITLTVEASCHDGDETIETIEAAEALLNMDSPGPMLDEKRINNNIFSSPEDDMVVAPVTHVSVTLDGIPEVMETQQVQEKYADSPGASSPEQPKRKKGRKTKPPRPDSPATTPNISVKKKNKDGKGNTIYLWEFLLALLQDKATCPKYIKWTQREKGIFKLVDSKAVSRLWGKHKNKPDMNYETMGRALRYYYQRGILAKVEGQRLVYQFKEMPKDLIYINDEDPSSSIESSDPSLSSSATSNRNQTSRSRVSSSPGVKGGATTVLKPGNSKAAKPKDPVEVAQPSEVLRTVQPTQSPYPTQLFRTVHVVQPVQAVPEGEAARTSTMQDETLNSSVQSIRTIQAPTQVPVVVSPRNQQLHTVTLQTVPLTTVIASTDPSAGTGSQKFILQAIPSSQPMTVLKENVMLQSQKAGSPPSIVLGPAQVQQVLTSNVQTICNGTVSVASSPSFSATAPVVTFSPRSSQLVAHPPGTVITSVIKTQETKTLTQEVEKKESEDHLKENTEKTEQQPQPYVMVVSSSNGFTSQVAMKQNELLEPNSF
Chain of HSF1 (Q00613 whole entry): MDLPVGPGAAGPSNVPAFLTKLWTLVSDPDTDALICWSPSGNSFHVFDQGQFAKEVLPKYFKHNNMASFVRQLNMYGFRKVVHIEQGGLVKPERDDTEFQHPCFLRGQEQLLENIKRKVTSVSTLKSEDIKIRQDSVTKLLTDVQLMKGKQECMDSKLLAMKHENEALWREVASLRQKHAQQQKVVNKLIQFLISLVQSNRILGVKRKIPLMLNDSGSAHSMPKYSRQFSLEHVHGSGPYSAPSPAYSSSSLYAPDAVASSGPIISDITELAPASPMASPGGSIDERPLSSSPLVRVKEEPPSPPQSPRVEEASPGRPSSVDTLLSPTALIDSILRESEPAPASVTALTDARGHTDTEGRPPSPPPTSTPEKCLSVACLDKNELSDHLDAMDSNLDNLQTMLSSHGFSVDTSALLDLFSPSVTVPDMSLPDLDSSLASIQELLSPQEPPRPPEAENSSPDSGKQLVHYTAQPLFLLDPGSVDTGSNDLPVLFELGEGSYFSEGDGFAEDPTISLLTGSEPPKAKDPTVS

Sequence: GCTTCA
- binding signal (FLI1): 1.35 fold enrichment (6-mer frequency, TF over GST control)
- binding signal (ELK1): 1.39 fold enrichment (6-mer frequency, TF over GST control)
- binding signal (GABPA): 1.28 fold enrichment (6-mer frequency, TF over GST control)
- binding signal (ERG): 1.34 fold enrichment (6-mer frequency, TF over GST control)
- binding signal (ELF1): 1.33 fold enrichment (6-mer frequency, TF over GST control)
- binding signal (EHF): 1.4 fold enrichment (6-mer frequency, TF over GST control)
- binding signal (SPI1): 1.24 fold enrichment (6-mer frequency, TF over GST control)
- binding signal (SPIB): 1.31 fold enrichment (6-mer frequency, TF over GST control)
- binding signal (ELK3): 1.27 fold enrichment (6-mer frequency, TF over GST control)
- binding signal (FEV): 1.27 fold enrichment (6-mer frequency, TF over GST control)
- binding signal (ETV5): 1.24 fold enrichment (6-mer frequency, TF over GST control)
- binding signal (HSF1): 1.23 fold enrichment (6-mer frequency, TF over GST control)
- binding signal (SPIC): 1.3 fold enrichment (6-mer frequency, TF over GST control)
- binding signal (ELF4): 1.29 fold enrichment (6-mer frequency, TF over GST control)
- binding signal (ELK4): 1.36 fold enrichment (6-mer frequency, TF over GST control)
- binding signal (ETV2): 1.29 fold enrichment (6-mer frequency, TF over GST control)
- binding signal (ELF3): 1.31 fold enrichment (6-mer frequency, TF over GST control)
- binding signal (CRX): 1.1 fold enrichment (6-mer frequency, TF over GST control)
- binding signal (ETV1): 1.23 fold enrichment (6-mer frequency, TF over GST control)
